Laboratory results from PubChem BioAssay (NCI).
The panel holds about 83,000 compounds, 20% with a hit somewhere; the sample as a whole holds those more often.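 For each line, cells grew in 96-well plates with the test compound present at a single concentration for 48 hours.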 Unmarked numbers belong to inactive results. Activity calls are given as the source filed them.

tested on: NCI-H23 lung; test: NCI-60 one-dose screen, 48 h (100 = growth as untreated, 0 = no growth, -100 = all killed); settings: 10 µM unless noted
Procedure: Growth inhibition of the NCI-H23 human Non-Small Cell Lung tumor cell line is measured as a screen for anti-cancer activity. Cells are grown in 96 well plates and exposed to the test compound for 48 hours. Compounds are tested at a single concentration, which is 10^-5 M for most compounds. The reported endpoint is percent growth (GI% or GIPRCNT), where numbers from 0 - 100% represent growth inhibition, and numbers from -100% - 0 represent cell death. For example, a value of 40 represents 60% growth inhibition. A value of 0 means no net growth occurred over the course of the experiment. A value of -40 indicates 40% of cells at the beginning of the experiment died by the end of the experiment. A value of -100 means all cells are dead at the end of the experiment.
NCI-60 Human Tumor Cell Lines Screen was performed using the standard one-dose NCI protocol, which is described in more detail at https://dtp.cancer.gov/discovery_development/nci-60/default.htm.
Compounds with GIPRCNT values below 10 were considered active. Activity score was based on GIPRCNT using the following formula: […]
Score is 0 for GIPRCNT values of 100 or above, 50 for GIPRCNT values of 0, and 100 for GIPRCNT values of -100.

Q: How did the growth turn out when `CCc1onc(-c2ccc(OC)cc2)c1-c1ccccc1OCCN(CC)CC` was run?
A: The growth was 85.4%.

Q: With `O=C1OCC2=C1C(c1ccccc1)c1cc3c(cc1N2CCO)OCO3` (stereo not given) as the molecule, how does the growth read?
A: Its growth is 42.5%.

Q: `O=[N+]([O-])c1ccc(SSc2ccc([N+](=O)[O-])cc2Cl)c(Cl)c1` was tested. Which growth did it give?
A: Its growth is 89%.

Q: With `CC(=O)NC1C(O[C@H]2C[C@H]3[C@@H]4CC=C5C[C@@H](O)CC[C@]5(C)[C@H]4CC[C@]3(C)[C@H]2[C@H](C)C(=O)CCC(C)C)OCC(O)C1O` (stereo not given in full) as the molecule, how does the growth read?
A: The growth was 65.9%.

Q: How did the growth turn out when `C=CCCCCOc1cccc(/C=C2\N=C3SCCCN3C2=O)c1` was run?
A: The growth was 102%.

Q: For `Cc1nn(-c2cccc(Cl)c2)c(C)c1N=Nc1ccc(Br)cc1`, which growth is on record?
A: The growth was 96.9%.

Q: Which growth does the source give for `COc1cc(/C=C/c2cc(/C=C/c3ccc(O)c(OC)c3)n(C(=O)Nc3ccc(F)c(Cl)c3)n2)ccc1O` here?
A: Its growth is -12.9% (active).

Q: Which growth does the source give for `C=C1C(=O)O[C@H]2[C@H]1CC/C(COC(=O)N[C@@H](Cc1c[nH]c3ccccc13)C(=O)OC)=C\CC[C@@]1(C)O[C@@H]21` here?
A: Its growth is 68.5%.

Q: With `CC(C)(C)c1ccc(OC(=O)Nc2ccccc2)cc1` as the molecule, how does the growth read?
A: Its growth is 103%.

Q: Which growth does the source give for `CCN(CC)CCCCCCCCNc1c2ccc(Cl)cc2nc2ccc(OC)cc12` here?
A: Its growth is -43.8% (active).

Q: How did the growth turn out when `COc1ccc(C2NC(=O)c3cc4c(cc3N2)OCO4)cc1` (stereo not given) was run?
A: The growth was 8.1% (active).

Q: `CCN1C(=O)N(CC)C2C1NN=c1s/c(=C\c3ccco3)c(=O)n12` (stereo not given) was tested. Which growth did it give?
A: The growth was 37.3%.

Q: Which growth does the source give for `CC1=C(/C=C/C(C)=C/C=C(C(=O)O)\C(C)=C\C(=O)O)C(C)(C)CCC1` here?
A: The growth was 101%.

Q: How did the growth turn out when `COc1cc(C2CC(c3cccc(Nc4ccnc5cc(Cl)ccc45)c3)=NN2C=O)cc(OC)c1OC` (stereo not given) was run?
A: Its growth is 4.02% (active).

Q: `CCOC(=O)N1C2CCC(C2)N1C(=O)OCC` was tested. Which growth did it give?
A: Its growth is 104%.

Q: `c1cc2c(cc1-c1cnc3nonc3n1)OCO2` was tested. Which growth did it give?
A: The growth was 99.3%.

Q: How did the growth turn out when `CCCCCCCCCCCCCCCCCC(=O)[O][Sn]([CH2]CCC)([CH2]CCC)[CH2]CCC` was run?
A: The growth was -81.7% (active).

Q: How did the growth turn out when `Cn1cnc([N+](=O)[O-])c1S(=O)(=O)Oc1cccc2ccccc12` was run?
A: Its growth is 85.5%.

Q: `C=CCN(CC#N)CC=C` was tested. Which growth did it give?
A: Its growth is 106%.

Q: How did the growth turn out when `CCCCCCCCCCCCC1CCC(=O)O1` (stereo not given) was run?
A: The growth was 101%.

Q: With `CCOC(=O)C1=C(C)NC(=S)NC1c1ccccc1` (stereo not given) as the molecule, how does the growth read?
A: The growth was 108%.

Q: How did the growth turn out when `CCC(=O)NC1=C(Cl)C(=O)C(NC(=O)CC)=C(Cl)C1=O` was run?
A: Its growth is 94%.

Q: `COc1ccc([C@H]2c3[nH]c4ccccc4c3C[C@H]3C(=O)N(CCCCCCC(=O)NO)CC(=O)N23)cc1` was tested. Which growth did it give?
A: The growth was 34.6%.

Q: For `OCCN(CCO)c1ccc2ccccc2c1`, which growth is on record?
A: Its growth is 101%.

Q: How did the growth turn out when `Clc1ccc(-c2cnc3c(-c4ccnc(N5CCNCC5)c4)cnn3c2)cc1` was run?
A: The growth was -12.3% (active).

Q: With `Clc1ccc(Cl)c(N=Cc2ccc3c(c2)OCO3)c1` as the molecule, how does the growth read?
A: Its growth is 99.2%.

Q: `CCN(CC)c1ccc(/C=N/NC(=O)c2ccc(S(C)(=O)=O)cc2)c(O)c1` was tested. Which growth did it give?
A: The growth was 32.8%.

Q: For `COc1ccc(-c2nc(SCCC(C)C)nc(Nc3ccc(C(=O)O)cc3)c2C#N)cc1`, which growth is on record?
A: The growth was 92.4%.

Q: Which growth does the source give for `O=C1SCN(Cc2ccccc2)CN1Cc1ccccc1` here?
A: Its growth is 91.2%.

Q: With `O=C(NO)c1ccc(CNc2cccc3nc(C4CC4)n(-c4ccccc4)c(=O)c23)cc1` as the molecule, how does the growth read?
A: The growth was -48.4% (active).

Q: For `C=C1C(=O)O[C@H]2[C@H]1CC/C(COC(=O)NCc1[nH]nc3ccccc13)=C\CC[C@@]1(C)O[C@@H]21`, which growth is on record?
A: Its growth is 69.4%.

Q: Which growth does the source give for `CC(C)c1cccc(C#N)c1` here?
A: The growth was 92.8%.

Q: For `CCCCCCCCCCCCCCCCCC1=NCCN1CCO`, which growth is on record?
A: The growth was 77.1%.

Q: For `CCCCCCCCCCCC1=NC(C)(C)CN1CCO`, which growth is on record?
A: The growth was 65.1%.

Q: `Oc1ccc(-c2nc3ccccc3s2)cc1CN(Cc1ccccn1)Cc1ccccn1` was tested. Which growth did it give?
A: The growth was 17.5%.

Q: For `CCN(CC)c1cc(C)c(Cc2c(OC)ccc3ccccc23)cc1C`, which growth is on record?
A: The growth was 93.7%.

Q: With `COc1ccc(/C=C/c2nc(NCCCN(C)C)c3ccccc3n2)cc1` as the molecule, how does the growth read?
A: Its growth is 73.6%.

Q: How did the growth turn out when `CC(C)C/C=C/C=C/C(=O)N[C@@H](CC(N)=O)C(=O)N[C@@H]1C(=O)N[C@H](c2ccc(O)cc2)C(=O)N[C@H](CCCN)C(=O)N[C@H]([C@@H](C)O)C(=O)N[C@H](c2ccc(O)cc2)C(=O)N[C@H](c2ccc(O)cc2)C(=O)N[C@H]([C@H](C)O)C(=O)N[C@H](Cc2ccccc2)C(=O)N[C@H](CCCN)C(=O)N[C@H](c2ccc(O[C@H]3O[C@@H](CO)[C@@H](O)[C@@H](O)[C@H]3O[C@@H]3O[C@H](CO)[C@H](O)[C@H](O)[C@@H]3O)cc2)C(=O)N[C@H]([C@H](C)O)C(=O)N[C@H](c2ccc(O)cc2)C(=O)NCC(=O)N[C@H](CC(C)C)C(=O)N[C@H](C)C(=O)N[C@H](c2ccc(O)c(Cl)c2)C(=O)O[C@@H]1C(N)=O` was run?
A: Its growth is 39.5%.

Q: Which growth does the source give for `CCOC(=O)Cn1c(-c2nonc2NC(=O)c2ccccc2F)nc2ccccc21` here?
A: The growth was 76.2%.

Q: `CCOC(=O)C1C(=O)C=C(c2cc(OC)c(OC)c(OC)c2)CC1c1sc(N(C)Cc2ccccc2)nc1Cl` (stereo not given) was tested. Which growth did it give?
A: The growth was 87.3%.
